Test [1] can be described thus: NCI Yeast Anticancer Drug Screen. Data for the rad50 strain (AID 155).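 Also: 0% = growth of vehicle-only cultures of the same strain.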 To be noted: S. cerevisiae rad50 strain growth inhibition, stronger effect = higher value. Put shortly:
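Yeast carrying a defined DNA repair defect were exposed to test compounds, and growth was compared with vehicle-treated controls to give percent inhibition.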

A short description of test [2]: NCI Yeast Anticancer Drug Screen. Data for the mec2-1 strain (AID 157). The conditions noted are these: S. cerevisiae mec2-1 strain, stronger effect = higher value. Put shortly: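 Growth inhibition is read against vehicle-treated controls after compound exposure of the mec2-1 yeast strain, which is defective in DNA damage repair or cell cycle control.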
A short description of test [3]: NCI Yeast Anticancer Drug Screen. Data for the sgs1 mgt1 strain (AID 161).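 Also: 0% = growth of cultures given vehicle only.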 The conditions noted are these: S. cerevisiae sgs1 mgt1 strain, stronger effect = higher value. Put shortly:
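Percent growth inhibition was derived by comparing compound-exposed mutant yeast with vehicle-exposed cultures. The strain carries alterations in DNA damage repair.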

A short description of test [4]: NCI Yeast Anticancer Drug Screen. Data for the cln2 rad14 strain (AID 165).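 Also: 0% = growth equal to vehicle treated cultures.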 The conditions noted are these: S. cerevisiae cln2 rad14 strain, stronger effect = higher value. The method, boiled down: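 Growth inhibition, relative to vehicle-treated controls, is the read-out. The test organism is a yeast strain with defined genetic alterations, cln2 rad14.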
Test [5] in a line: NCI Yeast Anticancer Drug Screen. Data for the bub3 strain (AID 167). To be noted: S. cerevisiae bub3 mutant strain, stronger effect = higher value. The method, boiled down: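 Compounds were applied to a genetically altered yeast strain carrying a cell-cycle control defect. Growth inhibition was scored against vehicle-treated controls.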
The nature of test [6]: NCI Yeast Anticancer Drug Screen. Data for the mlh1 rad18 strain (AID 175). The conditions noted are these: S. cerevisiae mlh1 rad18 strain growth inhibition, stronger effect = higher value. The method, boiled down:
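Cells of a genetically altered yeast strain, deficient in DNA damage repair, were treated with compound. Their growth was then compared with that of vehicle-treated cultures to give inhibition.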

The mark [7] stands for this setting: at 5.0 µM (retest, dose inferred, filed as 0.5).
Where [8] appears, read: at 50.0 µM (retest, dose inferred, filed as 5.0).

Data on eight molecules can be found in PubChem BioAssay (NCI).

The panel holds about 79,000 compounds, 15% with a hit somewhere; the sample as a whole holds those more often. Unmarked numbers belong to inactive results. The source made the active and inactive calls. Rule as the data show it: active = growth inhibition above about 70%; inactive = the rest.

On to `CN(C)CCCNc1ccnc2c(COC(=O)N(CCCl)CCCl)ccc([N+](=O)[O-])c12`, for which the growth inhibition in test [1] (setting [7]) was 15%; in test [1] (setting [8]), 33%; in test [1] (at 50.0 µM), 52.5%; in test [2] (setting [7]) it was 23%; in test [2] (setting [8]) it was 41%; in test [2] (at 50.0 µM), 53.7%. Besides, the growth inhibition in test [3] (setting [7]) is 34%; in test [3] (setting [8]) it was 75% (active); in test [3] (at 50.0 µM) it was 74.2% (active); in test [4] (setting [7]), 22%; in test [4] (setting [8]), 63%; in test [4] (at 50.0 µM), 43.6%. Moreover, the growth inhibition in test [5] (setting [7]) is 10%; in test [5] (setting [8]) it was 42%; in test [5] (at 50.0 µM), 38.1%; in test [6] (setting [7]), 22%; in test [6] (setting [8]), 82% (active); in test [6] (at 50.0 µM) it was 84.7% (active).
For the molecule `CC(=O)C1C2c3ccccc3C(c3ccccc32)C1C` (centres undefined), the growth inhibition in test [1] (setting [7]) is 3%; in test [1] (setting [8]) it was 55%; in test [1] (at 50.0 µM), 77.6% (active); in test [2] (setting [7]), -7%; in test [2] (setting [8]), 52%; in test [2] (at 50.0 µM) it was 10.4%. In addition, the growth inhibition was -2% in test [3] (setting [7]); 62% in test [3] (setting [8]); 65% in test [3] (at 50.0 µM); -85% in test [4] (setting [7]); 63% in test [4] (setting [8]); 30.5% in test [4] (at 50.0 µM). Moreover, the growth inhibition is -9% in test [5] (setting [7]); 71% (active) in test [5] (setting [8]); 45.1% in test [5] (at 50.0 µM); -1% in test [6] (setting [7]); 53% in test [6] (setting [8]); 69.5% in test [6] (at 50.0 µM).
On to `COc1cc[c]([Sb]([Br])([CH]=C(C)C)([CH]=C(C)C)[CH]=C(C)C)cc1`, for which the growth inhibition was -1% in test [1] (setting [7]); 67% in test [1] (setting [8]); 80.8% (active) in test [1] (at 50.0 µM); -5% in test [2] (setting [7]); 85% (active) in test [2] (setting [8]); 76.5% (active) in test [2] (at 50.0 µM). Moreover, the growth inhibition in test [3] (setting [7]) was -1%; in test [3] (setting [8]), 62%; in test [3] (at 50.0 µM) it was 35%; in test [4] (setting [7]), -12%; in test [4] (setting [8]) it was 54%; in test [4] (at 50.0 µM), 49.2%. Further, the growth inhibition is -9% in test [5] (setting [7]); 72% (active) in test [5] (setting [8]); 80.3% (active) in test [5] (at 50.0 µM); -6% in test [6] (setting [7]); 73% (active) in test [6] (setting [8]); 72.8% (active) in test [6] (at 50.0 µM).
As for `CCC(C)c1cc([N+](=O)[O-])cc([N+](=O)[O-])c1O` (centres undefined), the growth inhibition in test [1] (setting [7]) was -137%; in test [1] (setting [8]), 39%; in test [1] (at 50.0 µM) it was 79% (active); in test [2] (setting [7]), -31%; in test [2] (setting [8]), 24%; in test [2] (at 50.0 µM) it was 66.2%. The growth inhibition in test [3] (setting [7]) is -50%; in test [3] (setting [8]), 60%; in test [3] (at 50.0 µM), 86% (active); in test [4] (setting [7]), -9%; in test [4] (setting [8]) it was 44%; in test [4] (at 50.0 µM), 69.9%. Besides, the growth inhibition is -58% in test [5] (setting [7]); 19% in test [5] (setting [8]); 80.1% (active) in test [5] (at 50.0 µM); -123% in test [6] (setting [7]); 40% in test [6] (setting [8]); 85.5% (active) in test [6] (at 50.0 µM).
In the case of `CCC[CH2][Sn][Cl]`, the growth inhibition in test [1] (setting [7]) was 99% (active); in test [1] (setting [8]), 98% (active); in test [1] (at 50.0 µM), 98.2% (active); in test [2] (setting [7]) it was 100% (active); in test [2] (setting [8]) it was 98% (active); in test [2] (at 50.0 µM) it was 98.7% (active). The growth inhibition in test [3] (setting [7]) is 99% (active); in test [3] (setting [8]), 99% (active); in test [3] (at 50.0 µM), 98.8% (active); in test [4] (setting [7]) it was 99% (active); in test [4] (setting [8]), 98% (active); in test [4] (at 50.0 µM), 97.7% (active). Moreover, the growth inhibition in test [5] (setting [7]) is 99% (active); in test [5] (setting [8]), 97% (active); in test [5] (at 50.0 µM), 98.1% (active); in test [6] (setting [7]) it was 99% (active); in test [6] (setting [8]) it was 98% (active); in test [6] (at 50.0 µM), 97.4% (active).
For `CCCCCCC[CH2][Sn]([F])([F])[CH2]CCCCCCC`, the growth inhibition in test [1] (setting [7]) is 3%; in test [1] (setting [8]), -7%; in test [1] (at 50.0 µM) it was 41%; in test [2] (setting [7]), 12%; in test [2] (setting [8]), 4%; in test [2] (at 50.0 µM) it was 46.5%. Moreover, the growth inhibition was -1% in test [3] (setting [7]); -2% in test [3] (setting [8]); 7.45% in test [3] (at 50.0 µM); -1% in test [4] (setting [7]); -5% in test [4] (setting [8]); 19.9% in test [4] (at 50.0 µM). Further, the growth inhibition in test [5] (setting [7]) was 4%; in test [5] (setting [8]) it was -1%; in test [5] (at 50.0 µM), -5.1%; in test [6] (setting [7]), 4%; in test [6] (setting [8]), -15%; in test [6] (at 50.0 µM) it was 40.2%.
For `COC1=CC2=CCC3C(CCC4(C)C3CCC4(C)OC(C)=O)C2(C)CC1` (centres undefined), the growth inhibition is -2% in test [1] (setting [7]); 66% in test [1] (setting [8]); 51.4% in test [1] (at 50.0 µM); 2% in test [2] (setting [7]); 43% in test [2] (setting [8]); 36.5% in test [2] (at 50.0 µM). Moreover, the growth inhibition in test [3] (setting [7]) was 0%; in test [3] (setting [8]), 82% (active); in test [3] (at 50.0 µM), 56.4%; in test [4] (setting [7]), 0%; in test [4] (setting [8]), 35%; in test [4] (at 50.0 µM), 30.6%. Further, the growth inhibition was -12% in test [5] (setting [7]); 24% in test [5] (setting [8]); 76.6% (active) in test [5] (at 50.0 µM); -2% in test [6] (setting [7]); 76% (active) in test [6] (setting [8]); 55.5% in test [6] (at 50.0 µM).
Turning to `CCC[CH2][Sn]1([CH2]CCC)[O]C(=O)c2cccc(C)c2[O]1`, the growth inhibition is 86% (active) in test [1] (setting [7]); 96% (active) in test [1] (setting [8]); 96.7% (active) in test [1] (at 50.0 µM); 89% (active) in test [2] (setting [7]); 98% (active) in test [2] (setting [8]); 97.7% (active) in test [2] (at 50.0 µM). Besides, the growth inhibition is 88% (active) in test [3] (setting [7]); 94% (active) in test [3] (setting [8]); 96.3% (active) in test [3] (at 50.0 µM); 86% (active) in test [4] (setting [7]); 97% (active) in test [4] (setting [8]); 93.3% (active) in test [4] (at 50.0 µM). Moreover, the growth inhibition in test [5] (setting [7]) was 88% (active); in test [5] (setting [8]), 97% (active); in test [5] (at 50.0 µM) it was 95.9% (active); in test [6] (setting [7]), 87% (active); in test [6] (setting [8]), 95% (active); in test [6] (at 50.0 µM), 98.2% (active).
